Among the data in PubChem BioAssay (NCI) are growth values, retold here.

Common to all, as to assay: NCI-60 one-dose screen, 48 h (100 = growth as untreated, 0 = no growth, -100 = all killed)
The subject of one experiment is HCT-15 colon. To be noted: 10 µM unless noted.
The next experiment deals with HT29 colon. To be noted: 10 µM unless noted.
In a further experiment the test system is SNB-19 CNS. To be noted: 10 µM unless noted.
For the next experiment, the system named is U251 CNS. To be noted: 10 µM unless noted.
Another experiment has as its system PC-3 prostate. The conditions noted are these: 10 µM unless noted.
The test system of another experiment is SK-MEL-5 melanoma. To be noted: 10 µM unless noted.
A further experiment deals with UACC-62 melanoma. The conditions noted are these: 10 µM unless noted.
The next experiment concerns LOX IMVI melanoma. To be noted: 10 µM unless noted.
The subject of the next experiment is SK-MEL-28 melanoma. The conditions noted are these: 10 µM unless noted.
For the next experiment, the system named is SK-MEL-2 melanoma. To be noted: 10 µM unless noted.
A further experiment concerns EKVX NSCLC. The conditions noted are these: 10 µM unless noted.
A further experiment concerns SN12C renal. To be noted: 10 µM unless noted.
For another experiment, the system named is UO-31 renal. The conditions noted are these: 10 µM unless noted.
The next experiment has as its system TK-10 renal. The conditions noted are these: 10 µM unless noted.
The test system of another experiment is ACHN renal. The conditions noted are these: 10 µM unless noted.
For a further experiment, the system named is CAKI-1 renal. The conditions noted are these: 10 µM.
In a further experiment the test system is A498 renal. To be noted: 10 µM unless noted.
The next experiment relates to CCRF-CEM leukemia. The conditions noted are these: 10 µM unless noted.
The subject of the next experiment is MOLT-4 leukemia. The conditions noted are these: 10 µM unless noted.
For a further experiment, the system named is SNB-75 CNS. To be noted: 10 µM unless noted.

About 83,000 compounds went through this panel and 20% of them were active in at least one assay; those are over-represented in the sample as a whole.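 The test compound was applied at a single concentration to cells in 96-well plates for 48 hours, and percent growth was recorded.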 A number with no mark means an inactive call. Calls of active or inactive are those of the source. The calls were made as follows: active = growth percent below 10; inactive = the rest.

With `N#C/C(=C\c1ccc2ccccc2c1)C(=O)Nc1sc2c(c1C#N)CCC2`, the growth is 99% in the experiment on HCT-15 colon; 121% in the experiment with HT29 colon; 98.9% with SNB-19 CNS; 99% in the experiment with U251 CNS; 98.1% with PC-3 prostate; 98% with SK-MEL-5 melanoma. In addition, the growth is 90.3% in the experiment on UACC-62 melanoma; 95.6% in the experiment with LOX IMVI melanoma; 113% with SK-MEL-28 melanoma; 100% with SK-MEL-2 melanoma; 94.8% with EKVX NSCLC; 95.5% in the experiment with SN12C renal. Further, the growth with UO-31 renal is 78.2%; in the experiment on TK-10 renal, 108%; with ACHN renal it was 104%; in the experiment with CAKI-1 renal, 88.2%; with A498 renal it was 93.9%; with CCRF-CEM leukemia it was 103%. In addition, the growth in the experiment on MOLT-4 leukemia was 101%.

Turning to `COc1ccc(-c2nnc(SCc3ccc(O)c4ncccc34)o2)cc1`, the growth with HCT-15 colon is 10.1%; with HT29 colon, 89.1%; with SNB-19 CNS, 22.3%; in the experiment with U251 CNS it was 20%; in the experiment on PC-3 prostate it was 26.2%; in the experiment on SK-MEL-5 melanoma it was 9.31% (active). For the same molecule, the growth in the experiment on UACC-62 melanoma was 42.8%; in the experiment with LOX IMVI melanoma, 19.7%; with SK-MEL-28 melanoma it was 41.7%; in the experiment with SK-MEL-2 melanoma it was 48.3%; in the experiment on EKVX NSCLC it was 57.8%; with SN12C renal, 46.6%. Also, the growth in the experiment on UO-31 renal is 8.44% (active); in the experiment on TK-10 renal, 56.4%; in the experiment on ACHN renal it was 23.6%; in the experiment with CAKI-1 renal it was 32.1%; in the experiment with A498 renal, 69.8%; with CCRF-CEM leukemia, 15.7%. Further, the growth in the experiment on MOLT-4 leukemia was 28.1%.

Take `N#Cc1c(-c2cccs2)cc(-c2cnccn2)nc1SCC(=O)NNC(=S)Nc1ccc(F)cc1`: the growth in the experiment with HCT-15 colon was 102%; in the experiment on HT29 colon, 116%; in the experiment on SNB-19 CNS, 94.7%; in the experiment with U251 CNS it was 101%; in the experiment with PC-3 prostate it was 99.3%; in the experiment with SK-MEL-5 melanoma it was 89.5%. Also, the growth was 87.8% in the experiment on UACC-62 melanoma; 72.1% in the experiment with LOX IMVI melanoma; 114% in the experiment with SK-MEL-28 melanoma; 123% with SK-MEL-2 melanoma; 103% in the experiment with EKVX NSCLC; 100% with SN12C renal. The growth with UO-31 renal is 79%; with TK-10 renal, 108%; in the experiment on ACHN renal, 104%; with CAKI-1 renal, 99.1%; in the experiment on A498 renal, 118%; in the experiment with CCRF-CEM leukemia it was 93.6%. For the same molecule, the growth with MOLT-4 leukemia was 94.9%.

As to `O=[N+]([O-])c1ccc(-c2nnc(SCc3ccc(O)c4ncccc34)o2)cc1`, the growth with HCT-15 colon was 10.9%; with HT29 colon, 47.4%; with SNB-19 CNS, 22.2%; with U251 CNS, 16.2%; in the experiment with PC-3 prostate, 15%; in the experiment with SK-MEL-5 melanoma, -6.14% (active). Moreover, the growth in the experiment with UACC-62 melanoma is 25.3%; with LOX IMVI melanoma, 25%; with SK-MEL-28 melanoma it was 38.9%; in the experiment on SK-MEL-2 melanoma, 25%; with EKVX NSCLC, 27.3%; in the experiment on SN12C renal, 17.1%. Moreover, the growth was 7.09% (active) in the experiment with UO-31 renal; 29.2% in the experiment on TK-10 renal; 12.6% with ACHN renal; 22.9% with CAKI-1 renal; 27.7% with A498 renal; 19.2% in the experiment with CCRF-CEM leukemia. The growth in the experiment with MOLT-4 leukemia is 25.1%.

Turning to `N/C(=N\c1nc2c(Cl)cccc2s1)C(Cl)(Cl)Cl`, the growth in the experiment with HCT-15 colon was 81.3%; with HT29 colon it was 46.8%; in the experiment with SNB-19 CNS it was 72.7%; with U251 CNS, 57.3%; in the experiment with PC-3 prostate, 65%; in the experiment with SK-MEL-5 melanoma it was 96.1%. Moreover, the growth in the experiment with UACC-62 melanoma is 75.4%; in the experiment on LOX IMVI melanoma, 62.4%; with SK-MEL-28 melanoma it was 83.3%; with SK-MEL-2 melanoma it was 105%; in the experiment on EKVX NSCLC, 52.6%; in the experiment on SN12C renal, 91.9%. In addition, the growth in the experiment on UO-31 renal was 61%; with TK-10 renal, 83.5%; in the experiment with ACHN renal, 19.6%; with CAKI-1 renal it was 43.9%; in the experiment on A498 renal it was 29.9%; in the experiment on CCRF-CEM leukemia, 97.3%. In the experiment with MOLT-4 leukemia, the growth is 92.1%.

With `CN1CCN(Cc2ccc(NC(=O)c3cncc(C#Cc4[nH]nc5ncncc45)c3)cc2C(F)(F)F)CC1`, the growth is 65.4% with HCT-15 colon; 25.8% in the experiment with HT29 colon; 78.2% with SNB-75 CNS; 97.3% in the experiment on SNB-19 CNS; 76.8% in the experiment with U251 CNS; 71.2% in the experiment with SK-MEL-5 melanoma. In addition, the growth with UACC-62 melanoma is 39.6%; in the experiment on SK-MEL-28 melanoma it was 37.7%; in the experiment on EKVX NSCLC, 108%; in the experiment with SN12C renal, 48.1%; in the experiment with UO-31 renal, 82.8%; with TK-10 renal it was 94.7%. The growth in the experiment on ACHN renal is 59.1%; with CAKI-1 renal it was 59.4%; in the experiment on CCRF-CEM leukemia, 51%; in the experiment on MOLT-4 leukemia it was 47.2%.

For `C#C[C@]1(O)CC[C@H]2[C@@H]3CC=C4c5sc(-c6ccc(OC)cc6)nc5CC[C@]4(C)[C@H]3CC[C@@]21C`, the growth with HCT-15 colon was 46.9%; in the experiment on HT29 colon, 46.6%; with SNB-19 CNS, 63.6%; in the experiment on U251 CNS, 42.7%; in the experiment with PC-3 prostate, 28.2%; in the experiment on SK-MEL-5 melanoma, 85.1%. Moreover, the growth in the experiment on UACC-62 melanoma is 33.2%; with LOX IMVI melanoma it was 45%; in the experiment on SK-MEL-28 melanoma, 4.22% (active); in the experiment with SK-MEL-2 melanoma, 53.8%; with EKVX NSCLC it was 76.8%; in the experiment on SN12C renal, 84.2%. Moreover, the growth with UO-31 renal is 18.9%; with TK-10 renal it was 78%; in the experiment on ACHN renal, 59.8%; with CAKI-1 renal it was 64.4%; in the experiment on A498 renal, 56%; in the experiment with CCRF-CEM leukemia, 26.8%. Moreover, in the experiment with MOLT-4 leukemia, the growth is 7.24% (active).

Consider `Cc1nn(-c2ccc(Cl)cc2)c(C)c1N=Nc1ccc2oc(=O)ccc2c1`, for which the growth was 81.4% in the experiment with HCT-15 colon; 94.5% in the experiment on HT29 colon; 97.3% in the experiment with SNB-19 CNS; 82.8% in the experiment on U251 CNS; 80.3% in the experiment on PC-3 prostate; 84.3% in the experiment with SK-MEL-5 melanoma. Besides, the growth in the experiment with UACC-62 melanoma is 80.5%; with LOX IMVI melanoma, 69.6%; in the experiment with SK-MEL-28 melanoma, 82.5%; in the experiment on SK-MEL-2 melanoma, 110%; in the experiment on EKVX NSCLC it was 85.6%; with SN12C renal it was 56.4%. In addition, the growth in the experiment on UO-31 renal was 64.8%; in the experiment on TK-10 renal it was 89.6%; in the experiment with ACHN renal, 79.4%; in the experiment on CAKI-1 renal it was 73.7%; with A498 renal, 85.6%; in the experiment on CCRF-CEM leukemia, 82%. Also, the growth with MOLT-4 leukemia was 89.3%.
